An excerpt weighted towards active compounds, which were near 2.8% of everything screened.
SENP6 block – SENP6 protease inhibition; inhibition, % at 10 µM; Recombinant SENP6 catalytic domain, aminoluciferin luminescence; 330,000 tested, 1.8% active;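 active = inhibition above about 50% at the single tested dose, limit read from the data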;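 note: plate controls were DMSO wells with enzyme for no effect and DMSO wells lacking enzyme for full effect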
HSP90 inh – blocks HSP90-mediated luciferase refolding in reticulocyte lysate; Rabbit reticulocyte lysate, luciferase refolding luminescence, 3 h; inhibition, % at 5.6 µM; AID 1789; 290,000 tested, 0.91% active;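 active = inhibition above the screen-wide mean plus 3 SD, computed separately per campaign, cut at about 16% in these data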;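 note: 0% = DMSO wells and 100% = 60 µM geldanamycin wells; inhibitors lower the luminescence because luciferase stays unfolded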
SENP8 block-1 – inhibitors of human SENP8 protease | Q96LD8 | recombinant SENP8, Nedd8 substrate fluorescence | inhibition, % at 20 µM | 360,000 tested, 0.64% active | AID 602440; in the data active = inhibition mostly above about 40%, no sharp cut-off; inactive = mostly below about 27%
Platelet DG rel – modulates dense granule release in human platelets; 300,000 tested, 0.22% active; human platelet-rich plasma, SFLLRN dense granule ATP release, luminescence; AID 1663; inhibition, %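 (compounds screened at 7.5 µM in platelet-rich plasma)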;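 active = mean replicate score, as percent of positive control, at or above 50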
SENP8 block-2 – inhibitors of human SENP8 protease; Q96LD8; purified SENP8, Z-RLRGG-aminoluciferin cleavage, luminescence; inhibition, % at 10 µM; 330,000 tested, 1.2% active; AID 2540; in the data active = inhibition above about 50%
SENP7 block – inhibitors of human SENP7 protease. Q9BQF6. recombinant SENP7, Z-RLRGG-aminoluciferin luminescence, 40 min. inhibition, % at 5 µM. 330,000 tested, 1.5% active;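 active = inhibition above about 50% at the single test dose, limit read from the data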;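 note: plate controls were DMSO with enzyme for no effect and no enzyme buffer wells for full effect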
Target sequence (Q9BQF6 706-1050 limits assumed): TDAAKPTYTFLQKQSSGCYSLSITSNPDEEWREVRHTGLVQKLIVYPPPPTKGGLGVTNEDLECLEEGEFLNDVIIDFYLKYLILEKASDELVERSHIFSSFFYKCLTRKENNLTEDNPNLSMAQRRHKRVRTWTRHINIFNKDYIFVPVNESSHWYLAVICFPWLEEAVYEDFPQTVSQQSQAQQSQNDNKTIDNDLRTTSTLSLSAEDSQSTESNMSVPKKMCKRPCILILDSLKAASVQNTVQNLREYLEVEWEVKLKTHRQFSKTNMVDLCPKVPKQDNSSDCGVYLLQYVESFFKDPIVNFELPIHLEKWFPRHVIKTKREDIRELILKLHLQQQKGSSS
SENP8 confirm – confirmation of human SENP8 protease inhibitors | Recombinant SENP8, Z-RLRGG-aminoluciferin luminescence, 60 min | shares compounds with SENP7 block | AID 488912 | 6,200 tested, 40% active | inhibition, % at 12.5 µM;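 active = mean inhibition across replicates above about 50%, limit read from the data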
SENP6 conf – confirmation of human SENP6 protease inhibitors | shares compounds with SENP7 block | recombinant SENP6, Z-RLRGG-aminoluciferin luminescence | inhibition, % at 12.5 µM | 6,200 tested, 58% active | AID 488915
SENP7 confirm – confirmation of human SENP7 protease inhibitors; shares compounds with SENP7 block; recombinant SENP7, Z-RLRGG-aminoluciferin luminescence, 40 min; inhibition, % at 12.5 µM; 6,200 tested, 69% active; AID 488917
Casp3 SENP sel – inhibits human caspase-3 in SENP selectivity test; 6,200 tested, 60% active; shares compounds with SENP7 block; purified caspase-3, Z-DEVD-aminoluciferin luminescence, 60 min; inhibition, % at 12.5 µM;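 active = mean inhibition above about 50%, limit read from the data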;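 note: plate controls were enzyme with DMSO for no effect and wells without caspase-3 for full effect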
Luc interf – interferes with luciferase luminescence in SENP counter-screen; 6,200 tested, 39% active; inhibition, % at 12.5 µM; Pre-incubated SENP8/Z-RLRGG-aminoluciferin, luciferase luminescence interference; shares compounds with SENP7 block; AID 488919;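 active = mean inhibition above about 50% when retested at one dose, limit read from the data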;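 note: plate controls were DMSO wells with completed reaction for no effect and substrate without enzyme for full effect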
The depositor's hits bear a star; i = inactive; . = not tested or not shown.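 Rule for the calls, unless noted: active = mean inhibition above about 50% in the one-dose retest (limit read from the data); inactive = the rest.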

SMILES | SENP6 block | HSP90 inh | SENP8 block-1 | Platelet DG rel | SENP8 block-2 | SENP7 block | SENP8 confirm | SENP6 conf | SENP7 confirm | Casp3 SENP sel | Luc interf
O=C(NCc1ccccn1)C(=O)NCC1OCCN1S(=O)(=O)c1ccc(F)cc1 (stereo not given) | 12.3 | 4.2 | -2.4 | -12.5 | 0.9 | -4.7 | . | . | . | . | .
COc1ccc(CNC(=O)CCS(=O)(=O)c2ccc3c(c2)NC(=O)CS3)cc1 | 11.3 | 0.0 | 3.0 | 10.2 | 5.2 | 4.0 | . | . | . | . | .
O=C(Nc1ccc(O)cc1C(=O)O)c1cccc(Br)c1 | 95.5* | -4.7 | 18.5 | -3.6 | 87.9* | 83.1* | 93.5* | 92.2* | 98.5* | 90.4* | 91.5*
Cc1[nH]n(-c2ccccc2)c(=O)c1/C=N/NC(=O)C(C)C | -3.1 | 2.2 | 1.1 | -2.2 | -9.3 | -13.9 | . | . | . | . | .
NNC(=O)c1cccc(COc2cccc(Br)c2)c1 | 0.9 | -1.2 | 10.2 | 19.5 | -2.3 | -4.0 | . | . | . | . | .
COC(=O)c1ccc(COC(=O)c2cccnc2Cl)cc1 | 50.7* | 0.8 | 5.6 | 2.4 | 36.6 | 45.5 | 50.1* | 45.7 | 79.3* | 66.0* | 55.7*
Cc1ccc(S(=O)(=O)C[C@@H]2OC[C@H](CO)N2S(=O)(=O)c2ccc(C)cc2)cc1 | . | . | 27.4 | . | . | . | . | . | . | . | .
O=C(Nc1ccc2c(c1)OCO2)c1c[nH]c(=O)n(-c2ccc(F)cc2)c1=O | 5.4 | -4.0 | -2.8 | -9.4 | 3.1 | 4.1 | . | . | . | . | .
O=C(Nc1nccs1)c1ccc2ccccc2c1 | 73.5* | 3.7 | -1.3 | 2.7 | 69.2* | 71.6* | 81.2* | 80.1* | 92.8* | 70.9* | 80.3*
Cc1c(NC(=O)c2cc(CC(C)C)on2)c(=O)n(-c2ccccc2)n1C | 7.7 | -3.1 | 23.2 | -9.9 | 11.0 | 54.6* | -13.1 | -5.4 | -10.2 | 2.7 | -2.9
Nc1c(C(=O)N/N=C/c2ccc(Cl)cc2)cnn1-c1ccccc1 | 4.2 | 2.0 | -40.5 | -5.2 | 7.7 | 6.0 | . | . | . | . | .
CCOC(=O)N1CCN(C(=O)c2ccc3nc(N4CCC(C)CC4)sc3c2)CC1 | -8.3 | 14.2 | -1.3 | 0.1 | -6.6 | 1.4 | . | . | . | . | .
O=C(/C=C/Nc1ccc([N+](=O)[O-])cc1Br)c1cccc2ccccc12 | 87.2* | 0.1 | -5.8 | -6.7 | 8.6 | 85.6* | 14.9 | 15.8 | 27.3 | 13.9 | 1.3
CCOc1ccc(/C=N/NC(=O)c2[nH]ncc2Br)c(O)c1 | 99.1* | 1.9 | -6.8 | 83.6* | 98.0* | 102.1* | 98.9* | 100.0* | 103.0* | 98.8* | 52.5*
O=C(NCCc1ccccc1)c1ccc(Cl)cc1[N+](=O)[O-] | . | -6.4 | 13.9 | 5.5 | . | . | . | . | . | . | .
O=c1cc(-c2ccccc2)nc2c(Cl)cc(Cl)cn12 | . | . | -147.8 | . | . | . | . | . | . | . | .
Cc1ccsc1C(=O)N/N=C/c1ccc2c(c1)OCO2 | 97.0* | 8.9 | -62.8 | 65.6* | 96.1* | 100.2* | 96.1* | 100.4* | 103.3* | 98.9* | 98.9*
CCCCN(C=O)c1c(CC)nc2ccc(C(=O)N(C)Cc3ccco3)cn12 | . | . | -25.6 | . | . | . | . | . | . | . | .
CCOc1ccc(C(=O)COC(=O)c2cc(=O)[nH]c3ccccc23)cc1 | -3.2 | . | -205.9 | -5.7 | -16.8 | 52.9* | -8.8 | -9.0 | -5.2 | 6.7 | 1.5
O=C(c1nc2ccccn2c1CN1CCCC(O)C1)N1CCN(C2CCCCC2)CC1 (stereo not given) | -6.6 | -6.1 | -115.4 | 13.3 | -3.1 | -6.8 | . | . | . | . | .
O=C(c1ccccc1)c1cnc(Nc2ccccc2Cl)s1 | 74.5* | -2.0 | -276.1 | -2.2 | 48.8 | 54.0* | 73.3* | 75.6* | 87.4* | 46.6 | 52.6*

Assay outcomes: PubChem, several laboratories
